# Experimental data as given in PubChem BioAssay (Tox21).
# “And” between values parts separate entries of the source, which are not always exact repeats. Identical values can stand only once. Results filed as inconclusive are left out. Entries that show only a call come without a potency. Where a structure was tested more than once in an assay, its records may differ in their call. The source made the active and inactive calls. Unless noted, calls follow the shape of the dose curve; as a rule, active = well fitted curve in the direction sought with a large enough effect in the repeat runs; inconclusive = weak or mixed curves; inactive = no such curve, though single readings can be large; an effect the other way counts as inactive or inconclusive.
# Experiments:
# [1] = qHTS assay to identify small molecule antagonists of the glucocorticoid receptor (GR) signaling pathway - cell viability counter screen (AID 720693); settings: GR-bla HeLa viability, CellTiter-Glo luminescence, 18 h, with 5 nM dexamethasone present; series mostly up to 58.5 µM; also: nearly all actives have a fitted effect of over 55% in size
# [2] = qHTS assay for identifying genotoxic compounds that show differential cytotoxicity against isogenic chicken DT40 cell lines with known DNA damage response pathways - wild type cell line (AID 743012); settings: DT40 wild type chicken cells viability, CellTiter-Glo, 40 h; series mostly up to 68.4 µM; also: nearly all actives have a fitted effect of over 60% in size; also: potency is read from the fitted curve at half-maximal effect
# Summary of the method: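 First, wild type DT40 cells were plated at 300 per well and equilibrated about 0.5 h at 37 C/5% CO2. Next, compounds in DMSO were added and exposure lasted 40 h. Finally, CellTiter-Glo was added for 30 min at room temperature and luminescence recorded.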
# [3] = qHTS assay for identifying genotoxic compounds that show differential cytotoxicity against isogenic chicken DT40 cell lines with known DNA damage response pathways - Rev3 mutant cell line (AID 743014); settings: chicken DT40 Rev3-/- viability, CellTiter-Glo, 40 h; series mostly up to 68.4 µM; also: nearly all actives have a fitted effect of over 55% in size; also: potency is read from the fitted curve at half-maximal effect
# [4] = qHTS assay for identifying genotoxic compounds that show differential cytotoxicity against isogenic chicken DT40 cell lines with known DNA damage response pathways - Rad54/Ku70 mutant cell line (AID 743015); settings: DT40 Rad54/Ku70 mutant viability, CellTiter-Glo, 40 h; series mostly up to 66.8 µM; also: nearly all actives have a fitted effect of over 60% in size; also: potency is read from the fitted curve at half-maximal effect
# [5] = qHTS assay to identify small molecule antagonists of the androgen receptor (AR) signaling pathway - cell viability counter screen (AID 743033; also: nearly all actives have a fitted effect of over 45% in size; also: potency is read from the fitted curve at half-maximal effect); settings: AR-bla HEK293 viability, CellTiter-Glo luminescence, 16 h; series mostly up to 58.5 µM
# [6] = qHTS assay to identify small molecule antagonists of the androgen receptor (AR) signaling pathway using the MDA cell line - cell viability counter screen (AID 743041; also: nearly all actives have a fitted effect of over 45% in size; also: potency is read from the fitted curve at half-maximal effect); settings: MDA-kb2 viability, CellTiter-Fluor, 16 h, cells co-treated with R1881 androgen agonist; series mostly up to 70.3 µM
# Summary of the method: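 Same-well cytotoxicity was assessed by CellTiter-Fluor in MDA-kb2 AR-luc cells after 16 h of compound treatment under R1881 agonism.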
# [7] = molecular target: Androgen receptor (Homo sapiens) (UniProt P10275); assay: qHTS assay to identify small molecule antagonists of the androgen receptor (AR) signaling pathway (AID 743035; active = well fitted inhibition curve with a large enough effect in the signal ratio in the repeat runs, not every such curve was filed as active; the % refers to the signal ratio); settings: HEK293 AR-UAS-bla, R1881-stimulated, beta-lactamase FRET, 16 h; series mostly up to 58.5 µM
# Summary of the method: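 Beta-lactamase FRET read (2 h RT incubation with LiveBLAzer B/G) following 16 h of compound plus R1881 treatment of AR-UAS-bla HEK293 cells, which had been pre-incubated 4 h at 37C.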
# [8] = molecular target: Androgen receptor (Homo sapiens) (UniProt P10275); assay: qHTS assay to identify small molecule agonists of the androgen receptor (AR) signaling pathway (AID 743036; active = well fitted activation curve with a large enough effect in the signal ratio in the repeat runs, with a control signal flat, not every such curve was filed as active; the % refers to the signal ratio; also: potency is read from the fitted curve at half-maximal effect); settings: HEK293 AR-UAS-bla GripTite, beta-lactamase FRET ratio, 16 h; series mostly up to 62.4 µM
# Summary of the method: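 Screening used 2,000 AR-bla HEK293 cells per well, treated 16 h at 37C with test compounds in DMSO alongside positive and DMSO-only controls; beta-lactamase activity was then read by LiveBLAzer B/G FRET fluorescence after 2 h at room temperature.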
# [9] = molecular target: Androgen receptor (Homo sapiens) (UniProt P10275); assay: qHTS assay to identify small molecule agonists of the androgen receptor (AR) signaling pathway using the MDA cell line (AID 743040; also: nearly all actives have a fitted effect of over 20% in size); settings: MDA-kb2 AR-luc cells, MMTV luciferase, 16 h, stronger effect = higher value
# Summary of the method: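 Human breast carcinoma MDA-kb2 reporter cells (MMTV-luc, AR/GR elements) were treated for 16 h at 37C in 0% CO2 following a 5 h settling period. Signal was quantified by ONE-Glo luminescence.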
# [10] = molecular target: Androgen receptor (Homo sapiens) (UniProt P10275); assay: qHTS assay to identify small molecule antagonists of the androgen receptor (AR) signaling pathway using the MDA cell line (AID 743042; also: nearly all actives have a fitted effect of over 55% in size); settings: MDA-kb2 AR-luc, MMTV luciferase, R1881 antagonist, 16 h; series mostly up to 70.3 µM
# Summary of the method: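 MDA-kb2 breast carcinoma cells carrying MMTV-luciferase (AR/GR responsive) were co-treated with compounds and the agonist R1881 for 16 h at 37C. Inhibition read as ONE-Glo luminescence; CellTiter-Fluor fluorescence measured in parallel for cytotoxicity.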
# Androgen receptor (Homo sapiens), sequence (P10275 whole entry, looked up): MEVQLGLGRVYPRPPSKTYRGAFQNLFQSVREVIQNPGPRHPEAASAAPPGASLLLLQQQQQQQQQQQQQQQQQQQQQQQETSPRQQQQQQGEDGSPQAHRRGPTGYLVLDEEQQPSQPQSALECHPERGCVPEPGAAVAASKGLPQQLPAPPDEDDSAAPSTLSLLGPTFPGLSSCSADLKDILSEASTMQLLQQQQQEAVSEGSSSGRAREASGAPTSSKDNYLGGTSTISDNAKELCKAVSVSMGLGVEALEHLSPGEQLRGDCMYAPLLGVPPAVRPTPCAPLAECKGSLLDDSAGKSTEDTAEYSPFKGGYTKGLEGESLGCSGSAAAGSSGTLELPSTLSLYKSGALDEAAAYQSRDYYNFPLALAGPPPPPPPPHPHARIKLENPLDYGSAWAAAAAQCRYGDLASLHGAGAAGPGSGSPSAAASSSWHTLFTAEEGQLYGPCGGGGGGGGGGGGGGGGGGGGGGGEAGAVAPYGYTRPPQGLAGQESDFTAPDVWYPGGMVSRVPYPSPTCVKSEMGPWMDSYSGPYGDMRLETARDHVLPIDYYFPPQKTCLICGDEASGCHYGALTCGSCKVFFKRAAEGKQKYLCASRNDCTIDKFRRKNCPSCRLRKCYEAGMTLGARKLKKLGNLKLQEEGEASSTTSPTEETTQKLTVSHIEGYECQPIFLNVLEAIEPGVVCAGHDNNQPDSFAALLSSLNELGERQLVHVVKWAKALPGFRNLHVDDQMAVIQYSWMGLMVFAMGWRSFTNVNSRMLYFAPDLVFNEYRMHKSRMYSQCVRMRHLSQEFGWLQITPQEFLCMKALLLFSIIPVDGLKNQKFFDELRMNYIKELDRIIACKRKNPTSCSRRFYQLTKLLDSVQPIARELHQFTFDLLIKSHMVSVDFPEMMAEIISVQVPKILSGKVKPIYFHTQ
Compound,Potency [1],Potency [2],Potency [3],Potency [4],Potency [5],Potency [6],Potency [7],Potency [8],activity change ([9]; at 70.3 µM (top of the series)),Potency [10],activity change ([9]; at 95 µM (top of the series))
CCCCCC(C)=O,inactive,inactive,inactive,inactive,inactive,inactive,–,–,–,–,–
C1CCCNCC1,inactive,inactive,inactive,inactive,inactive,inactive,–,–,–,–,–
CCOC(=O)c1ccc(O)cc1,inactive,inactive,inactive,inactive,inactive,inactive,–,–,–,–,–
Cc1cc(C)c(O)c(C)c1,inactive,inactive,inactive,inactive,inactive,inactive,–,–,–,–,–
OCc1ccc(Cl)cc1Cl,inactive,inactive,inactive,inactive,inactive,inactive,–,–,–,–,–
Nc1cccc(C(F)(F)F)c1,inactive,inactive,inactive,inactive,inactive,inactive,–,–,–,–,–
COC(=O)/C=C\C(=O)OC,inactive,inactive,inactive,inactive,inactive,inactive,–,–,–,–,–
CCCCCCCC(=O)O,inactive,inactive,inactive,inactive,inactive,inactive,–,–,–,–,–
CC(=O)OC/C=C(\C)CCC=C(C)C,inactive,inactive,inactive,inactive,inactive,inactive,–,–,–,–,–
CCCOCC(C)O (stereo not drawn),inactive,inactive,inactive,inactive,inactive,inactive,inactive,inactive,-0.141% (active) and -0.54% (inactive),inactive,–
Clc1cccc(Cl)c1NC1=NCCN1,inactive,inactive,inactive and 61.1 µM (active),inactive,inactive,inactive,–,–,–,–,–
Cc1cc(CC(=O)O)n(C)c1C(=O)c1ccc(Cl)cc1,inactive,inactive,inactive,inactive,inactive,inactive,–,–,–,–,–
OC[C@H]1O[C@@H](Oc2ccc(O)cc2)[C@H](O)[C@@H](O)[C@@H]1O,inactive,inactive,inactive and 30.6 µM (active),inactive,inactive,inactive,–,–,–,–,–
Nc1cccc(N)n1,inactive,inactive,inactive,inactive,inactive,inactive,–,–,–,–,–
CC(C)c1ccc(C(C)C)cc1,inactive,inactive,inactive,inactive,inactive,inactive,–,–,–,–,–
CCCCCCC(=O)O,inactive,inactive,inactive,inactive,inactive,inactive,–,–,–,–,–
CC(=O)Nc1ccc(CC(=O)O)cc1,inactive,inactive,inactive,inactive,inactive,inactive,–,–,–,–,–
Cc1ncc(CO)c(CO)c1O,inactive,inactive,inactive,inactive,inactive,inactive,–,–,–,–,–
CC(=O)CC(=O)N(C)C,inactive,inactive,inactive,inactive,inactive,inactive,–,–,–,–,–
Nc1nc(N)c2nc(-c3ccccc3)c(N)nc2n1,inactive,11.9 µM (active) and 12.3 µM (active) and 4.86 µM (active),9.44 µM (active) and 3.9 µM (active) and 6.11 µM (active),26.6 µM (active) and 6.94 µM (active) and 21.7 µM (active),49.5 µM (active),inactive,–,21.3 µM (active) and 49.5 µM (active) and 49 µM (active),18% (inactive),inactive,–

Compound,Potency [1],Potency [2],Potency [3],Potency [4],Potency [5],Potency [6],Potency [7],Potency [8],activity change ([9]; at 70.3 µM (top of the series)),Potency [10],activity change ([9]; at 95 µM (top of the series))
C[Si](C)(C)N[Si](C)(C)C,inactive,inactive,inactive,inactive,inactive,inactive,–,–,–,–,–
Cc1ccncc1,inactive,inactive,inactive,inactive,inactive,inactive,–,–,–,–,–
CC(=O)OCCC(C)C,inactive,inactive,inactive,inactive,inactive,inactive,–,–,–,–,–
CC(O)CNCC(C)O (stereo not drawn),inactive,inactive,inactive,inactive,inactive,inactive,–,–,–,–,–
N[C@@H](Cc1cc(I)c(Oc2ccc(O)c(I)c2)c(I)c1)C(=O)O,inactive,29.8 µM (active) and inactive,23.7 µM (active) and inactive,inactive,inactive,inactive,–,–,–,–,–
COc1c(Cl)ccc(Cl)c1C(=O)O,inactive,inactive,inactive,inactive,inactive,inactive,–,–,–,–,–
CN=C(NC#N)NCCSCc1nc[nH]c1C,inactive,inactive,inactive and 54 µM (active),inactive and 13.6 µM (active),inactive,inactive,–,–,–,–,–
CC(CN1c2ccccc2Sc2ccccc21)N(C)C (stereo not drawn),inactive,21.1 µM (active) and 55 µM (active) and 54.5 µM (active),26.6 µM (active) and 27.6 µM (active) and 24.3 µM (active),26.6 µM (active) and 30.9 µM (active) and 54.5 µM (active),inactive and 44.1 µM (active),–,–,–,–,–,–
CCCCCCCCO,inactive,inactive,inactive,inactive,inactive,inactive,–,–,–,–,–
O=C1O[C@H]([C@H](O)CO)C(O)=C1O,inactive,inactive,inactive,inactive,inactive,inactive,–,–,–,–,–
CC(=O)c1nccs1,inactive,inactive,inactive,inactive,inactive,inactive,–,–,–,–,–
OCC(O)CS (stereo not drawn),inactive,inactive,inactive,inactive,inactive,inactive,inactive,inactive,0.512% (inactive),inactive,–
C[n+]1ccn(CCO)c1,inactive,inactive,inactive,inactive,inactive,inactive,–,–,–,–,–
COc1ccccc1[N+](=O)[O-],inactive,inactive,inactive,inactive,inactive,inactive,–,–,–,–,–
Brc1ccc(Oc2ccc(Br)cc2)cc1,inactive,inactive,inactive,inactive,inactive,inactive,–,–,–,–,–
CC/C=C(\C(=O)N[C@@H]1C(=O)N2C(C(=O)OCOC(=O)C(C)(C)C)=C(COC(N)=O)CS[C@H]12)c1csc(N)n1,inactive,inactive,inactive,inactive,inactive,inactive,–,–,–,–,–
COc1cc(NC(=O)CC(C)=O)c(OC)cc1Cl,inactive,inactive,inactive,inactive,inactive,inactive,–,–,–,–,–
CCOC(=O)CC(=O)OCC,inactive,inactive,inactive,inactive,inactive,inactive,–,–,–,–,–
Oc1ccc(Cc2ccccc2O)cc1,inactive,inactive,inactive,–,inactive,inactive,–,–,–,–,–
O=C1C(N(CO)C(=O)NCO)N(CO)C(=O)N1CO (stereo not drawn),inactive,inactive,inactive,–,inactive,inactive,–,–,–,–,–

Compound,Potency [1],Potency [2],Potency [3],Potency [4],Potency [5],Potency [6],Potency [7],Potency [8],activity change ([9]; at 70.3 µM (top of the series)),Potency [10],activity change ([9]; at 95 µM (top of the series))
NC1CCCCC1N (stereo not drawn),inactive,inactive,inactive,–,inactive,inactive,–,–,–,–,–
OC1CCCCC1,inactive,inactive,inactive,inactive,inactive,inactive,–,–,–,–,–
CN1CCCC1=O,inactive,inactive,inactive,–,inactive,inactive,–,–,–,–,–
COc1ccc2cc3[n+](cc2c1OC)CCc1cc2c(cc1-3)OCO2,inactive,2.37 µM (active) and 4.36 µM (active),3.35 µM (active) and 3.09 µM (active),–,–,22.1 µM (active) and 7.75 µM (active),–,–,–,–,–
CC(C=O)Cc1ccc(C(C)(C)C)cc1 (stereo not drawn),inactive,inactive,inactive,–,inactive,inactive,inactive,inactive,-2.03% (inactive) and -1.92% (inactive),inactive,–
O=C1CCCCCCCCCCC1,inactive,inactive,inactive,–,inactive,inactive,–,–,–,–,–
NC(=O)c1ncn([C@@H]2O[C@H](CO)[C@@H](O)[C@H]2O)n1,inactive,668 nM (active) and 5.12 µM (active),750 nM (active) and 1.62 µM (active),–,inactive,inactive,–,–,–,–,–
O=C1OC(=O)c2c(Cl)c(Cl)c(Cl)c(Cl)c21,inactive,inactive,inactive,–,inactive,inactive,–,–,–,–,–
Cc1ccc(Cl)cc1,inactive,inactive,inactive,–,inactive,inactive,–,–,–,–,–
CCc1cccc(CC)c1N,–,inactive,inactive,inactive,inactive,inactive,inactive,inactive,0.738% (inactive),inactive,0.21% (inactive)
C=C(CC(=O)O)C(=O)O,inactive,inactive,inactive,–,inactive,inactive,–,–,–,–,–
CC1=CC(=O)CC(C)(C)C1,inactive,inactive,inactive,–,inactive,inactive,–,–,–,–,–
O=[N+]([O-])c1cc(C(F)(F)F)ccc1Cl,inactive,inactive,inactive,–,inactive,–,inactive,inactive,-0.292% (inactive),inactive,5.79% (inactive)
COCN(COC)c1nc(N(COC)COC)nc(N(COC)COC)n1,inactive,inactive,inactive,–,inactive,inactive,–,–,–,–,–
CCCCCCCCCCCCCC(=O)O,inactive,inactive,inactive,inactive,inactive,inactive,–,–,–,–,–
NCCNCCNCCN,inactive,inactive,inactive,inactive,inactive,inactive,–,–,–,–,–
Cc1ccccc1Cl,inactive,inactive,inactive,–,inactive,inactive,inactive,inactive,-0.0268% (inactive),inactive,-0.806% (inactive)
CS(=O)(=O)c1ccc(Cl)cc1,inactive,inactive,inactive,–,inactive,inactive,–,–,–,–,–
